Measured values reported in the antibiotic and cytotoxicity screens of Wong et al. (2023).
Screen size: about 39,000 compounds; about 3,300 (8.5%) were called active. For the sample, actives were picked, then their nearest neighbours and some compounds at random.

Each molecule was assayed on HepG2 (assay: cytotoxicity call (relative viability < 0.9)). Conditions: 10 µM.

Row | Compound | cytotoxicity call
1 | C[C@@H]1CN([C@@H](C)CO)C(=O)c2cc(Br)cnc2O[C@@H]1CN(C)S(=O)(=O)c1ccccc1 | inactive
2 | Cc1ccc(S(=O)(=O)Nc2cccc3c2O[C@@H](CN(C)Cc2ccc(Oc4ccccc4)cc2)[C@H](C)CN([C@H](C)CO)C3=O)cc1 | inactive
3 | C[C@H]1CCCCO[C@H](CN(C)C(=O)Nc2ccc(C(F)(F)F)cc2)[C@@H](C)CN([C@@H](C)CO)C(=O)c2cc(NC(=O)NC3CCCCC3)ccc2O1 | inactive
4 | COc1ccc(C#Cc2cccc(-c3nc(C(=O)N[C@@H]4CCN(Cc5ccccc5)C4)cc4c3[C@@H](CCO)N(S(=O)C(C)(C)C)C4)c2)cc1OC (some centres undefined) | inactive
5 | C[C@@H]1CN([C@H](C)CO)C(=O)c2c(c3ccccc3n2C)-c2ccccc2CO[C@H]1CN(C)Cc1cccc(O)c1 | inactive
6 | Cc1ccc(S(=O)(=O)Nc2ccc3c(c2)CC(=O)N([C@H](C)CO)C[C@H](C)[C@@H](CN(C)Cc2ccc(-c4ccccc4)cc2)O3)cc1 | active
7 | Cc1ccc(S(=O)(=O)Nc2ccc3c(c2)C(=O)N([C@H](C)CO)C[C@@H](C)[C@H](CN(C)C(=O)Cc2ccccc2)OCCCC[C@@H](C)O3)cc1 | inactive
8 | COc1cc(NC(=O)CCN2CCC(OC(=O)Nc3ccccc3-c3ccccc3)CC2)c(Cl)cc1CNC[C@H](O)c1ccc(O)c2nc(O)ccc12 | active
9 | CC(C)=CCc1c2c(c3occ(-c4ccc(O)cc4)c(=O)c3c1O)C=CC(C)(C)O2 | inactive
10 | O=C(C[C@H]1CC[C@H]2[C@@H](COC[C@H](O)CN2S(=O)(=O)c2ccc(F)cc2)O1)N[C@H]1CCN(Cc2ccccc2)C1 | inactive
11 | C[C@H](CO)N1C[C@H](C)[C@@H](CN(C)Cc2ccc(Cl)c(Cl)c2)Oc2ccc(NC(=O)Nc3cccc4ccccc34)cc2CC1=O | inactive
12 | C[C@H]1CN([C@@H](C)CO)C(=O)c2cccc(NS(=O)(=O)c3ccccc3)c2O[C@H]1CN(C)S(=O)(=O)c1cn(C)cn1 | inactive
13 | C[C@@H]1CN([C@@H](C)CO)C(=O)c2cc(NC(=O)Nc3ccccc3)ccc2O[C@@H]1CN(C)Cc1ccc(C(=O)Nc2ccccc2N)cc1 | active
14 | C[C@@H]1CN([C@@H](C)CO)C(=O)c2cccc(NS(=O)(=O)c3cn(C)cn3)c2O[C@@H]1CN(C)Cc1ccncc1 | inactive
15 | COc1ccccc1C#Cc1ccc2c(c1)O[C@@H](CN(C)C(C)=O)[C@@H](C)CN([C@@H](C)CO)S2(=O)=O | inactive
16 | C[C@@H]1CCCCO[C@@H](CN(C)Cc2ccc(C(F)(F)F)cc2)[C@@H](C)CN([C@H](C)CO)C(=O)c2cc(NC(=O)Nc3ccc4c(c3)OCO4)ccc2O1 | inactive
17 | C[C@H]1CN([C@@H](C)CO)C(=O)c2cc(NC(=O)Nc3ccc(C(F)(F)F)cc3)ccc2O[C@H]1CN(C)Cc1ccccc1 | active
18 | Cc1noc(C)c1NC(=O)Nc1ccc2c(c1)C(=O)N([C@@H](C)CO)C[C@@H](C)[C@H](CN(C)S(=O)(=O)c1ccccc1)OCCCC[C@@H](C)O2 | inactive
19 | COc1ccc(S(=O)(=O)Nc2ccc3c(c2)C(=O)N([C@H](C)CO)C[C@@H](C)[C@H](CN(C)Cc2ccc(Cl)c(Cl)c2)OCCCC[C@@H](C)O3)cc1 | active
20 | Cc1noc(C)c1S(=O)(=O)Nc1ccc2c(c1)C(=O)N([C@@H](C)CO)C[C@@H](C)[C@@H](CN(C)C(=O)Nc1ccc3c(c1)OCO3)O2 | inactive
21 | COc1ccccc1-c1ccc2c(c1)O[C@H](CN(C)CC1CCOCC1)[C@@H](C)CN([C@H](C)CO)S2(=O)=O | inactive

Row | Compound | cytotoxicity call
22 | C[C@H]1O[C@@H](O[C@H]2CC[C@@]3(C)[C@@H](CC[C@@]4(C)[C@@H]3CC=C3[C@H]5C[C@](C)(C(=O)O)CC[C@]5(C(=O)O[C@H]5O[C@@H](CO)[C@@H](O)[C@@H](O)[C@@H]5O)CC[C@@]34C)[C@@]2(C)CO)[C@@H](O)[C@@H](O[C@H]2O[C@@H](CO)[C@@H](O)[C@@H](O)[C@@H]2O)[C@@H]1O | inactive
23 | COc1ccc([Si](C)(C)[C@H]2[C@H](CCO)O[C@@]3(C(=O)N(Cc4ccccc4)c4ccc(N(C=O)c5ccccc5)cc43)[C@@H]2C)cc1 | active
24 | CCC(=O)Nc1cccc([C@@H](CCc2ccc(OC)c(OC)c2)OC(=O)[C@@H]2CCCCN2C(=O)C(=O)C(C)(C)CC)c1 | inactive
25 | Cc1ccc(S(=O)(=O)Nc2ccc3c(c2)C(=O)N([C@H](C)CO)C[C@H](C)[C@@H](CN(C)CC2CCCCC2)OCCCC[C@@H](C)O3)cc1 | inactive
26 | C[C@H](CO)N1C[C@H](C)[C@H](CN(C)Cc2ccc(Oc3ccccc3)cc2)Oc2ccc(NC(=O)C3CCCCC3)cc2CC1=O | active
27 | C[C@@H]1CN([C@H](C)CO)C(=O)c2cc(NC(=O)Nc3cccc4ccccc34)ccc2O[C@@H]1CN(C)S(=O)(=O)c1ccc(Cl)cc1 | inactive
28 | C[C@H]1CN([C@@H](C)CO)C(=O)Cc2cc(NC(=O)CCC(F)(F)F)ccc2O[C@H]1CN(C)Cc1ccc(-c2ccccc2)cc1 | active
29 | COc1cccc(C#Cc2ccc3c(c2)O[C@@H](CN(C)C(C)=O)[C@@H](C)CN([C@@H](C)CO)S3(=O)=O)c1 | active
30 | COc1ccc([Si](C)(C)[C@@H]2[C@@H](CCO)O[C@]3(C(=O)N(Cc4ccccc4)c4ccc(N5C(=O)c6ccccc6Oc6ccccc65)cc43)[C@H]2C)cc1 | inactive
31 | COc1ccc(CN(C)C[C@@H]2Oc3c(NC(=O)c4cnccn4)cccc3C(=O)N([C@@H](C)CO)C[C@H]2C)cc1 | inactive
32 | C[C@@H]1CN([C@H](C)CO)C(=O)c2cc(NC(=O)Nc3ccc(F)cc3)ccc2O[C@@H](C)CCCCO[C@H]1CN(C)S(=O)(=O)c1cccs1 | inactive
33 | Cl.O=C1CN2Cc3c(ccc(Cl)c3Cl)N=C2N1 | active
34 | C[C@@H]1CCCCO[C@@H](CN(C)S(=O)(=O)c2ccc(Cl)cc2)[C@H](C)CN([C@H](C)CO)C(=O)c2cc(NC(=O)Cc3ccccc3)ccc2O1 | active
35 | C[C@@H]1CCCCO[C@@H](CN(C)C(=O)Nc2ccc(F)cc2)[C@H](C)CN([C@H](C)CO)C(=O)c2cc(NC(=O)Nc3ccc(F)cc3)ccc2O1 | inactive
36 | C[C@@H]1CN([C@@H](C)CO)C(=O)Cc2cc(NC(=O)NC3CCCCC3)ccc2O[C@H]1CN(C)S(=O)(=O)c1cn(C)cn1 | inactive
37 | CCNC(=O)CCC(N)C(=O)[O-].[K+] (centres undefined) | inactive
38 | COc1ccc(NC(=O)Nc2ccc3c(c2)C(=O)N([C@@H](C)CO)C[C@@H](C)[C@H](CN(C)C(=O)Nc2ccccc2)OCCCC[C@@H](C)O3)cc1 | inactive
39 | COc1ccccc1CNC(=O)C[C@@H]1C[C@H]2c3cc(NS(=O)(=O)c4ccc(F)cc4)ccc3O[C@H]2[C@@H](CO)O1 | inactive
40 | COCC(=O)Nc1ccc2c(c1)OC[C@@H](C)N(C(=O)Cc1cccnc1)C[C@H](C)[C@@H](OC)CN(C)C2=O | inactive
41 | C[C@@H]1CN([C@@H](C)CO)S(=O)(=O)c2ccc(C#Cc3ccc(F)cc3)cc2O[C@H]1CN(C)S(=O)(=O)c1ccc(F)cc1 | inactive
42 | C[C@H]1CN([C@@H](C)CO)C(=O)c2cccc(NC(=O)Nc3ccccc3)c2O[C@@H]1CN(C)C(=O)Nc1ccc(C(F)(F)F)cc1 | inactive

Row | Compound | cytotoxicity call
43 | COc1ccc(NC(=O)N(C)C[C@@H]2Oc3c(NC(=O)C4CC4)cccc3C(=O)N([C@@H](C)CO)C[C@H]2C)cc1 | inactive
44 | Cc1noc(C)c1NC(=O)Nc1ccc2c(c1)CC(=O)N([C@H](C)CO)C[C@@H](C)[C@@H](CN(C)Cc1ccc(-c3ccccc3)cc1)O2 | inactive
45 | C[C@@H]1CN([C@@H](C)CO)C(=O)Cc2cc(NC(=O)Cc3ccccc3)ccc2O[C@@H]1CN(C)S(=O)(=O)c1cccs1 | active
46 | C[C@@H]1CCCCO[C@H](CN(C)C(=O)c2ccncc2)[C@H](C)CN([C@@H](C)CO)C(=O)c2cc(NS(=O)(=O)c3ccc(Cl)cc3)ccc2O1 | inactive
47 | O=C(C[C@H]1C[C@@H]2c3cc(NS(=O)(=O)c4ccc(F)cc4)ccc3O[C@@H]2[C@H](CO)O1)NCc1ccccc1 | inactive
48 | C[C@H]1CN([C@@H](C)CO)C(=O)Cc2cc(NC(=O)c3ccncc3)ccc2O[C@H]1CN(C)Cc1ccc(Oc2ccccc2)cc1 | inactive
49 | CC(C)NC(=O)Nc1ccc2c(c1)CC(=O)N([C@H](C)CO)C[C@@H](C)[C@H](CN(C)S(=O)(=O)c1ccccc1)O2 | inactive
50 | COc1ccc(NC(=O)Nc2ccc3c(c2)CC(=O)N([C@H](C)CO)C[C@H](C)[C@H](CN(C)Cc2ccc(Oc4ccccc4)cc2)O3)cc1 | active
51 | O=C(C[C@@H]1CC[C@@H]2[C@H](COC[C@@H](O)CN2C(=O)Nc2ccc(Cl)c(Cl)c2)O1)NCc1ccc(Cl)c(Cl)c1 | inactive
52 | C[C@@H]1CN([C@@H](C)CO)C(=O)Cc2cc(NC(=O)Cc3ccccc3)ccc2O[C@@H]1CN(C)S(=O)(=O)c1ccc(F)cc1 | inactive
53 | C[C@@H]1CN([C@@H](C)CO)C(=O)c2cc(NC(=O)CCCCCC(=O)Nc3ccccc3N)ccc2O[C@H]1CN(C)S(=O)(=O)c1cn(C)cn1 | inactive
54 | Cc1noc(C)c1S(=O)(=O)Nc1ccc2c(c1)C(=O)N([C@H](C)CO)C[C@H](C)[C@@H](CN(C)Cc1ccc(Cl)c(Cl)c1)OCCCC[C@H](C)O2 | inactive
55 | OCc1cn(-c2ccccc2)nn1 | inactive
56 | Cc1ccc(S(=O)(=O)N[C@@H](Cc2ccccc2)C(=O)NCCCn2cc(CCC(=O)NO)nn2)cc1 | inactive
57 | COc1ccc(NC(=O)Nc2ccc3c(c2)C(=O)N([C@H](C)CO)C[C@H](C)[C@@H](CN(C)S(=O)(=O)c2ccccc2)OCCCC[C@@H](C)O3)cc1 | inactive
58 | CCCN(C)C[C@@H]1OCCCC[C@@H](C)Oc2ccc(NS(C)(=O)=O)cc2C(=O)N([C@H](C)CO)C[C@H]1C | inactive
59 | COc1ccc(S(=O)(=O)Nc2ccc3c(c2)CC(=O)N([C@@H](C)CO)C[C@H](C)[C@H](CN(C)S(=O)(=O)c2cccs2)O3)cc1 | inactive
60 | C[C@@H]1CN([C@@H](C)CO)C(=O)c2cc(NC(=O)C3CCCCC3)ccc2O[C@@H](C)CCCCO[C@@H]1CN(C)CC1CCCCC1 | inactive
61 | C[C@@H]1CCCCO[C@@H](CN(C)S(=O)(=O)c2ccc(F)cc2)[C@H](C)CN([C@@H](C)CO)C(=O)c2cc(NC(=O)Cc3ccccc3)ccc2O1 | inactive
62 | COc1ccc(S(=O)(=O)N(C)C[C@@H]2Oc3cc(C#CC4CCCC4)ccc3S(=O)(=O)N([C@H](C)CO)C[C@@H]2C)cc1 | inactive
63 | CC(C)(O)[C@H]1CC[C@@](C)([C@H]2[C@@H](O)C[C@@]3(C)[C@@H]4C[C@H](O[C@@H]5O[C@H](CO)[C@@H](O)[C@H](O)[C@H]5O)[C@H]5C(C)(C)[C@@H](O[C@@H]6OC[C@@H](O)[C@H](O)[C@H]6O)CC[C@@]56C[C@@]46CC[C@]23C)O1 | inactive

Row | Compound | cytotoxicity call
64 | O=C(OC(C(F)(F)F)C(F)(F)F)N1CCN(Cc2ccc(C(F)(F)F)cc2N2CCCC2)CC1 | inactive
65 | Cn1cnc(S(=O)(=O)N[C@H]2CC[C@H](CC(=O)NCC3CC3)O[C@@H]2CO)c1 | inactive
66 | C[C@@H]1CCCCO[C@@H](CN(C)S(=O)(=O)c2cccs2)[C@H](C)CN([C@@H](C)CO)C(=O)c2cc(NC(=O)Nc3ccccc3)ccc2O1 | inactive
67 | Cc1ccc(S(=O)(=O)N(C)C[C@@H]2OCCCC[C@@H](C)Oc3ccc(NC(=O)Nc4c(C)noc4C)cc3C(=O)N([C@@H](C)CO)C[C@H]2C)cc1 | inactive
68 | C[C@@H]1CN([C@H](C)CO)C(=O)c2cccc(NS(=O)(=O)c3ccc(Cl)cc3)c2O[C@H]1CN(C)C(=O)Nc1ccc(C(F)(F)F)cc1 | inactive
69 | Cc1csc2c(N3CCC(Cn4cc(C(C)(C)N)nn4)CC3)ncnc12 | inactive
70 | C[C@@H]1CCCCO[C@@H](CN(C)Cc2ccccc2)[C@H](C)CN([C@@H](C)CO)C(=O)c2cc(NC(=O)Nc3ccc(C(F)(F)F)cc3)ccc2O1 | active
71 | COc1ccc2[nH]c(=O)[nH]c(=O)c2c1 | active
72 | O=C(NCCCN1CCOCC1)c1ccc(Cl)cc1 | inactive
73 | C[C@H](CO)N1C[C@H](C)[C@H](CN(C)Cc2ccc(Cl)c(Cl)c2)Oc2ccc(NC(=O)Nc3ccc(C(F)(F)F)cc3)cc2CC1=O | inactive
74 | COc1ccc2c3c([nH]c2c1)[C@H](CO)N(C[C@]13CCN(CC1)C(=O)CN(C)C)S(=O)(=O)C | inactive
75 | COc1cc(OC)cc(C(=O)N(Cc2ccco2)Cc2cc3ccc(SC)cc3nc2-c2cccc(OC)c2)c1 | inactive
76 | C[C@@H]1CN([C@H](C)CO)C(=O)c2cccc(NS(=O)(=O)c3cn(C)cn3)c2O[C@H]1CN(C)Cc1ccc2c(c1)OCO2 | inactive
77 | O=C(N[C@@H]1C=C[C@@H](CC(=O)N2CCOCC2)O[C@@H]1CO)c1ccccn1 | inactive
78 | C[C@@H]1CN([C@@H](C)CO)C(=O)Cc2cc(NC(=O)Nc3cccc4ccccc34)ccc2O[C@H]1CN(C)C(=O)Nc1ccc2c(c1)OCO2 | inactive
79 | Cc1ccc(S(=O)(=O)N(C)C[C@@H]2OCCCC[C@@H](C)Oc3ccc(NS(=O)(=O)c4ccc(Cl)cc4)cc3C(=O)N([C@H](C)CO)C[C@H]2C)cc1 | inactive
80 | COCCNC(=O)C[C@@H]1C[C@@H]2c3cc(NC(=O)COC)ccc3O[C@@H]2[C@@H](CO)O1 | inactive
81 | COc1ccc(S(=O)(=O)Nc2ccc3c(c2)C(=O)N([C@@H](C)CO)C[C@@H](C)[C@@H](CN(C)Cc2ccc4c(c2)OCO4)OCCCC[C@@H](C)O3)cc1 | inactive
82 | CC1=CC2(CO)C(=O)[C@]3(CO3)C1[C@H]1[C@]2(C)C=C(CO)C(=O)[C@]12CO2 (some centres undefined) | inactive
83 | C[C@H](CO)N1C[C@H](C)[C@H](CN(C)C(=O)NC2CCCCC2)OCCCC[C@H](C)Oc2ccc(NC(=O)Nc3ccc(C(F)(F)F)cc3)cc2C1=O | active
84 | COc1ccc(-c2cc(=O)c3c(O)cc(O[C@@H]4O[C@H](CO)[C@@H](O)[C@H](O)[C@H]4O[C@@H]4O[C@H](COC(C)=O)[C@@H](O)[C@@H](O)[C@H]4O)c(O)c3o2)cc1 | inactive
